Experimental data from article PMC4666376, “Characterisation of aptamer–target interactions by branched selection and high-throughput sequencing of SELEX pools”.

Molecular target: PAI-1 wild type, active (human, UniProt P05121 24-402)
Experiment: branched SELEX with high-throughput sequencing; PAI-1 immobilised on polyclonal anti-PAI-1 antibody; HBS (10 mM HEPES pH 7.4, 140 mM NaCl), 2 mM MgCl2, 2 mM CaCl2, 0.1% BSA; RNA pool 100 nM; PAI-1 captured on antibody-coated wells; 45 min; binding temperature not stated (PAI-1 capture at room temperature); high values mean tight binding;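 also: Pool frequency after one selection round with this target divided by frequency before selection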
Details: protein: recombinant; tags: N-terminal His6; structured_RNA; 2'-F pyrimidines

Chain of PAI-1 wild type, active (P05121 24-402): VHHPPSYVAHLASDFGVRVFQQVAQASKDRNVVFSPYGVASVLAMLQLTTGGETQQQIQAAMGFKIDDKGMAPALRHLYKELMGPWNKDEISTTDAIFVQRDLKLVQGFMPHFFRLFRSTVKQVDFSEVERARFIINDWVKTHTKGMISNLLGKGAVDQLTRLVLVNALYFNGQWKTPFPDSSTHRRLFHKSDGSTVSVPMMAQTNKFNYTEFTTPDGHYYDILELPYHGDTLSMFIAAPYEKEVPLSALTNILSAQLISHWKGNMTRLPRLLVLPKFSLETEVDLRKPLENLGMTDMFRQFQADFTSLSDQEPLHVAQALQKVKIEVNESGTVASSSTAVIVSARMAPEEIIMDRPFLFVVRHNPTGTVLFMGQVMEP

Q: “GGGGCCACCAACGACAUUACACUGUAGAGAAUACCCAAUUCUCGACUAGAUGCGUUGAUAUAAAUAGUGCCCAUGGAUC” was tested. Which binding signal did it give?
A: Its binding signal is 0.74 enrichment factor.

Q: How did the binding signal turn out when “GGGGCCACCAACGACAUUGUGCCAUGUAGAUCUUUAGGAGAUCGACCAGCAGUGUUGAUAUAAAUAGUGCCCAUGGAUC” was run?
A: The binding signal was 0.57 enrichment factor.

Q: “GGGGCCACCAACGACAUUAAGUUCGUCCCCGUAAGCUCUUACGGGGUCUAUGCGUUGAUAUAAAUAGUGCCCAUGGAUC” was tested. Which binding signal did it give?
A: Its binding signal is 5.92 enrichment factor.

Q: How did the binding signal turn out when “GGGGCCACCAACGACAUUAUCGACCAUAACGUAGCGGGCUUUCCCGUGAUCAGGUUGAUAUAAAUAGUGCCCAUGGAUC” was run?
A: Its binding signal is 0.91 enrichment factor.

Q: With “GGGGCCACCAACGACAUUGAUGAUCACUGUUUCGCGCAGUGCCGUAUAUCGAUGUUGAUAUAAAUAGUGCCCAUGGAUC” as the sequence, how does the binding signal read?
A: Its binding signal is 4.36 enrichment factor.

Q: Which binding signal does the source give for “GGGGCCACCAACGACAUUGUCGUAGCCGGACUCCACCGGUGACCAAUGAGCGUUGAUAUAAAUAGUGCCCAUGGAUC” here?
A: Its binding signal is 0.57 enrichment factor.

Q: “GGGGCCACCAACGACAUUUGACAUCGUAGGCAAAAAAGCUGACUGUUCAGAUUGUUGAUAUAAAUAGUGCCCAUGGAUC” was tested. Which binding signal did it give?
A: Its binding signal is 2.86 enrichment factor.

Q: With “GGGGCCACCAACGACAUUGAACGUAAGGAGAGUGCGCUUACCGCACAAUGUUUGUUGAUAUAAAUAGUGCCCAUGGAUC” as the sequence, how does the binding signal read?
A: Its binding signal is 0.43 enrichment factor.

Q: How did the binding signal turn out when “GGGGCCACCAACGACAUUUACGCACCGUAGACUUAAUAGUCGAUUAGUACAUGUUGAUAUAAAUAGUGCCCAUGGAUC” was run?
A: Its binding signal is 1.19 enrichment factor.

Q: How did the binding signal turn out when “GGGGCCACCAACGACAUUGCUGUGCUAAUCGGUCUUCCGACGCAUAUUCGAAUGUUGAUAUAAAUAGUGCCCAUGGAUC” was run?
A: The binding signal was 0.63 enrichment factor.

Q: “GGGGCCACCAACGACAUUACAUACCGUAGGGCAGAUCGCCUGACUAGUAAUACGUUGAUAUAAAUAGUGCCCAUGGAUC” was tested. Which binding signal did it give?
A: Its binding signal is 0.24 enrichment factor.

Q: “GGGGCCACCAACGACAUUGCGCGAAGCGCUUACGCGUGUUGAUCGAAUGUUGUUGAUAUAAAUAGUGCCCAUGGAUC” was tested. Which binding signal did it give?
A: Its binding signal is 1.4 enrichment factor.

Q: Which binding signal does the source give for “GGGGCCACCAACGACAUUUUGAUCAACACAACGUAGGUCUAUGCGACCGAUAGUUGAUAUAAAUAGUGCCCAUGGAUC” here?
A: Its binding signal is 2.02 enrichment factor.

Q: Which binding signal does the source give for “GGGGCCACCAACGACAUUCGGGACUACGUAGGCGGAUUCGCCGAUUACCCGUUGUUGAUAUAAAUAGUGCCCAUGGAUC” here?
A: The binding signal was 0.7 enrichment factor.

Q: How did the binding signal turn out when “GGGGCCACCAACGACAUUCACACAACGUAGGCUCGUGAGCCGAUCAGUGAUUAGUUGAUAUAAAUAGUGCCCAUGGAUC” was run?
A: Its binding signal is 0.81 enrichment factor.

Q: With “GGGGCCACCAACGACAUUCAACGACCAGUACGUGUGAGGGCGUACAUCAUGUAGUUGAUAUAAAUAGUGCCCAUGGAUC” as the sequence, how does the binding signal read?
A: Its binding signal is 0.37 enrichment factor.

Q: Which binding signal does the source give for “GGGGCCACCAACGACAUUGCCGUAGUUUCUCGAUUCCCAGAGAGACGAUCGAUGUUGAUAUAAAUAGUGCCCAUGGAUC” here?
A: The binding signal was 4.28 enrichment factor.

Q: “GGGGCCACCAACGACAUUGACCCGUAGUGUCUUACUACGACUUGUAGAUGUUGUUGAUAUAAAUAGUGCCCAUGGAUC” was tested. Which binding signal did it give?
A: The binding signal was 0.5 enrichment factor.

Q: “GGGGCCACCAACGACAUUGAUCAACGAUCACCAUGAUACACAUGGAUCACGUAGUUGAUAUAAAUAGUGCCCAUGGAUC” was tested. Which binding signal did it give?
A: The binding signal was 0.62 enrichment factor.

Q: “GGGGCCACCAACGACAUUACGUAGGUAGCAUUUAUAUGCUUGACCGAUCAAUCGUUGAUAUAAAUAGUGCCCAUGGAUC” was tested. Which binding signal did it give?
A: Its binding signal is 1.07 enrichment factor.

Q: With “GGGGCCACCAACGACAUUCUCGAGAGAGACCUUCCUCGUUAUACGGGGAGUUCGUUGAUAUAAAUAGUGCCCAUGGAUC” as the sequence, how does the binding signal read?
A: Its binding signal is 0.56 enrichment factor.

Q: How did the binding signal turn out when “GGGGCCACCAACGACAUUAAGUUUCGUCCGGAUCGUGCAAUCCGGUCUAUGUGGUUGAUAUAAAUAGUGCCCAUGGAUC” was run?
A: Its binding signal is 4.02 enrichment factor.

Q: With “GGGGCCACCAACGACAUUAGCAGUCGUAGGCCGUAAUGGCUGACCUGUAUGACGUUGAUAUAAAUAGUGCCCAUGGAUC” as the sequence, how does the binding signal read?
A: The binding signal was 0.68 enrichment factor.

Q: How did the binding signal turn out when “GGGGCCACCAACGACAUUGCACCUGUAGGCUAGGUCACUGGCUGACUGCAAUUGUUGAUAUAAAUAGUGCCCAUGGAUC” was run?
A: Its binding signal is 0.47 enrichment factor.
